Screen size: about 190,000 compounds; about 1,300 (0.68%) were called active. The sample holds actives, similar compounds and a random draw of the others, so the mix is not that of the screen. Unmarked numbers belong to inactive results. Cut-off read from the data, not from the text of the source: active = inhibition above about 50%; inactive = the rest.
Target: Mannose-6-phosphate isomerase (Homo sapiens) (UniProt P34949)
Experiment: human PMI inhibitors, high substrate, primary screen, biochemical, fluorescence intensity, high mannose 6-phosphate (AID 1220)
Conditions: recombinant PMI enzyme, coupled fluorescence intensity; at 20 µM; stronger effect = higher value

Sequence of Mannose-6-phosphate isomerase (Homo sapiens) (P34949 whole entry, looked up): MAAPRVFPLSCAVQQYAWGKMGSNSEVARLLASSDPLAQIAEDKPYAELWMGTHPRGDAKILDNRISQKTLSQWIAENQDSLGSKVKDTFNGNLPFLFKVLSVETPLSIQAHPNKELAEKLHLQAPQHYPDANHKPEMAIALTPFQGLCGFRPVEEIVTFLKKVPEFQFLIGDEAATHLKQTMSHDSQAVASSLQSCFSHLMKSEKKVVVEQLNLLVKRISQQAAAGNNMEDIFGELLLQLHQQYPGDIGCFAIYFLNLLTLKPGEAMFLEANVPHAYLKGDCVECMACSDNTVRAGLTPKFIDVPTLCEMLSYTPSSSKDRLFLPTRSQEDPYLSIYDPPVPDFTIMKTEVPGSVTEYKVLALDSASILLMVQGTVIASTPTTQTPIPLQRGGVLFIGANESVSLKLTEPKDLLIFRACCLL

| SMILES | inhibition |
| --- | --- |
| O=C(CCNc1ccc(Cc2ccncc2)cc1)c1cccc([N+](=O)[O-])c1 | 47.7% |
| COc1ccc(-n2c(C)c3c(OC)cccc(=O)c3c2C)cc1 | 46.4% |
| CN1/C(=C/c2cc[n+](C)c3ccccc23)C=Cc2ccccc21 | 58% (active) |
| O=c1c2ccccc2sn1-c1ccccc1 | 62.8% (active) |
| Cc1cccc(OCC(=O)Nc2ccc3nc(C)sc3c2)c1 | -10.9% |
| Nc1nc2nccc(-c3ccccn3)n2n1 | 4.4% |
| COC(=O)C1=C(C)N(Cc2ccco2)C(=O)/C1=C\c1ccc([N+](=O)[O-])cc1 | -22% |
| OCCCc1cn(-c2ccccc2)c2ccccc12 | -13.6% |
| C=C1c2ccccc2NC(=S)N1Cc1ccc2c(c1)OCO2 | -15.3% |
| O=C(Nc1c(F)cc(F)cc1Br)c1cc2nc(C(F)F)cc(C(F)F)n2n1 | 18.1% |
| CCC(C)N(C(=O)CSc1nc(-c2ccccc2)cs1)C1CCS(=O)(=O)C1 (stereo not drawn) | 3.2% |
| C=CCNc1nc(-c2c(C)nc3sccn23)cs1 | 55.2% (active) |
| COCCCn1c(=N)c(C(=O)NCC2CCCO2)cc2c(=O)n3ccccc3nc21 (stereo not drawn) | 5.1% |
| Cc1ccc([N+](=O)[O-])c2cccnc12 | 13.6% |
| O=C(CN(C(=O)Cn1nnc(-c2ccccc2F)n1)c1cccc2c1CCCC2)NCc1ccccc1 | 28.1% |
| CCC(=O)NC(=S)Nc1cccc(NC(=O)c2ccco2)c1 | 9.6% |
| Oc1ccc(Br)cc1/C=N/Nc1nc(N2CCCCC2)nc(N2CCOCC2)n1 | 20% |
| CCN(CC)c1cc(C)c2cc(NC(=O)c3cccs3)ccc2n1 | 10.3% |
| Cc1nn(Cc2ccccc2Cl)c(C)c1NC(=O)CCCn1nc([N+](=O)[O-])c(Cl)c1C | 0.3% |
| CCC(=O)Nc1ccc(N2CCN(S(C)(=O)=O)CC2)cc1 | 3.4% |
| COc1ccc(NC2=C(Cl)C(=O)N(CCc3ccccc3)C2=O)cc1 | 4.8% |
| Cc1c(/C=N\NC(=O)c2ccc(F)cc2)cnn1C | 9.7% |
| Cc1cc(NC(=O)COC(=O)C2COc3ccccc3O2)no1 (stereo not drawn) | -4.4% |
| O=C(CS(=O)(=O)c1ccccc1)Nc1nc(-c2ccc(F)cc2)cs1 | 8.2% |
| O=C(O)C1=C[C@@H](c2ccc(Br)cc2)C[C@@H](OCc2ccc(CO)cc2)O1 | -16.7% |

| SMILES | inhibition |
| --- | --- |
| Cc1nnc(Sc2nc3c(c(=O)n(C)c(=O)n3C)n2Cc2ccc(Cl)cc2)s1 | 7.9% |
| CCOC(=O)c1ccccc1NC(=O)CSc1ccccc1 | -10.2% |
| C1CCCN(c2nc3nonc3nc2N2CCCCCC2)CC1 | -3.2% |
| CC(C)CCNC(=S)Nc1ccccc1F | -14.2% |
| COc1ccc(CNc2oc(Cc3cccc4ccccc34)nc2C#N)cc1 | 9.4% |
| CCN1CCN(c2cc(C)c3cc(NC(=S)N4CCN(c5ccccc5)CC4)ccc3n2)CC1 | 28.1% |
| O=C(NC1CC1)c1cc(Cl)ccc1[N+](=O)[O-] | 12.7% |
| CN(C)S(=O)(=O)c1cccc(N2C(=O)CC3(CCCCC3)CC2=O)c1 | 0.9% |
| Nc1nc(SCC(=O)NCCCO)nc2sc3c(c12)CCC3 | 57% (active) |
| Cc1noc(C)c1COC(=O)CNC(=O)c1cccc(F)c1 | -11.8% |
| COc1cc(NC(=O)NS(=O)(=O)c2ccc(C)cc2)cc(OC)c1 | 41% |
| COc1nccc(Nc2ccccc2)c1C#N | -7.6% |
| COc1ccc(C(=O)CCNc2ccc3c(c2)OCCO3)cc1 | 58% (active) |
| O=C(O)CCSc1nnc(COc2ccc([N+](=O)[O-])cc2)n1-c1ccccc1 | 7.5% |
| O=C(NCc1ccccc1)C1=C[C@@H](c2ccc(Br)cc2)C[C@@H](OCc2ccc(CO)cc2)O1 | 55.2% (active) |
| CC(NC(=O)COC(=O)Cc1ccccc1[N+](=O)[O-])c1ccccc1 (stereo not drawn) | 51.3% (active) |
| C=CCn1c(SCC(=O)c2ccc(NS(=O)(=O)c3ccccc3)cc2)nnc1-c1cccs1 | -16% |
| N#Cc1c(N2CCCCC2)nc(N)c2c(N)nc3c(c12)CC(c1ccccc1)O3 (stereo not drawn) | 56.5% (active) |
| Cc1ccc(/C=C/C(=O)N2CCCN(C(=O)/C=C/c3ccc(C)cc3)CC2)cc1 | 2.5% |
| Nc1nc(Cl)cc(Sc2ccc3ccccc3c2)n1 | 1% |
| CC1=CC(C)(C)Nc2ccc(OC(=O)c3ccco3)cc21 | 52% (active) |
| CCCn1c(=O)c2ccccc2n2c(SCC(=O)Nc3cc(C)on3)nnc12 | 0% |
| Cc1ccc(C(=O)CSc2n[nH]c(C)n2)cc1 | -0.9% |
| Cc1ccc(C(NC(=O)C(C)C)c2cc([N+](=O)[O-])c3cccnc3c2O)cc1 (stereo not drawn) | 53.9% (active) |
| COc1ccc(Cl)c(NC(=O)Cn2nnc(-c3ccccc3N)n2)c1 | -3.6% |

| SMILES | inhibition |
| --- | --- |
| Cc1ccc(C(C(=O)NCc2ccco2)N(C(=O)Cc2cccs2)c2cccnc2)cc1 (stereo not drawn) | -5% |
| COc1ccc(CC(=O)Nc2ccccc2C(=O)N2CCOCC2)cc1 | 5.3% |
| COc1cc2c(cc1NCc1ccc3c(c1)OCO3)oc1ccccc12 | 32.3% |
| COC(=O)c1cn(C)c2ccc(S(=O)(=O)N3CCOCC3)cc2c1=O | 0.8% |
| S=C(NCCN1CCOCC1)N/N=C/c1ccccc1 | 3.7% |
| Cc1ccc(NC(=S)NC2CCN(Cc3ccccc3)CC2)cc1 | 8.2% |
| CCOC(=O)N1CCC(N2Cc3cccc(C(=O)Nc4ccc(F)cc4)c3C2=O)CC1 | -3.9% |
| Nc1cc(-c2ccc(Br)cc2)nn1S(=O)(=O)c1cccc2nsnc12 | 11.3% |
| COc1ccc(CCNc2ccc(S(=O)(=O)N3CCCC3)cc2[N+](=O)[O-])cc1 | -0.1% |
| O=[N+]([O-])c1ccc(Oc2cccc(F)c2)c2ccncc12 | -0.7% |
| CCOC(=O)/C(=N\O)C1=NC(C)(C)Cc2ccccc21 | -11.3% |
| Cc1sc2nc3c(C(=O)N4CCCC4)cc(C(=O)c4ccccc4O)cn3c(=O)c2c1C | 7.7% |
| CCOc1ccc(NC(=O)CSc2n[nH]c(=O)n2-c2ccccc2)cc1 | 6.5% |
| CCCN1CCN(CCCNC(=O)CCn2nc(-c3ccccc3)ccc2=O)CC1 | -12.2% |
| Cc1cc(NC(c2cccnc2)c2ccc3cccnc3c2O)no1 (stereo not drawn) | 40.3% |
| COC(=O)c1ccncc1N | 8.9% |
| CC(=O)N1C(=O)C2(C(C#N)=C(N)Oc3c2c(C)nn3-c2ccccc2)c2ccccc21 (stereo not drawn) | 62.8% (active) |
| CCOC(=O)N1CCN(Cc2c(NC(=O)c3ccco3)sc(C)c2C)CC1 | 3.6% |
| Cc1nc2ccccn2c1C(=O)NN=C1CCCC1 | -5% |
| C=CCNC(=S)NNC(=O)c1cccn(Cc2ccc(Cl)cc2Cl)c1=O | -10.6% |
| Cc1ccc(C(=O)NCc2ccccc2)cc1Br | 12.6% |
| Cc1ccc(CNC(=O)CCc2nc3ccccc3c(=O)[nH]2)cc1 | 2.2% |
| CC1(C)CC(=O)C(C=Nc2ccc(N)cc2)=C(O)C1 | 33.3% |
| CCc1oc(C(=O)O)cc1CN(CC)CC | 10.9% |
| c1ccc2c(-n3cnnn3)cccc2c1 | 1.3% |

| SMILES | inhibition |
| --- | --- |
| CCN=c1sc(C(=O)OC)cc(=O)n1CC | 3.7% |
| c1ccc(CCNc2ccnc3cc4ccccc4cc23)cc1 | 63.5% (active) |
| O=C(OC1CCN(c2ncc(C(F)(F)F)cc2Cl)CC1)c1ccc(Cl)cc1 | 7.7% |
| Cn1c(Cc2ccccc2)nnc1SCC(=O)N1CCOCC1 | -5.3% |
| O=S(=O)(Nc1nc2ccccc2nc1Cl)c1ccc(Cl)cc1 | -2.7% |
| O=c1[nH]c2cc3c(cc2cc1C(c1nnnn1C1CCCC1)N1CCCc2ccccc21)OCCO3 (stereo not drawn) | 27.2% |
| O=C(O)CN(c1ccc2c(c1)OCCO2)S(=O)(=O)c1ccccc1 | -2.6% |
| CCOC(=O)c1nn(-c2ccccc2F)c2nc(-c3ccco3)c(C#N)c(=O)n12 | -13.6% |
| COc1cc(CNc2ccc(N3CCOCC3)cc2)cc(Br)c1OC | 9.3% |
| O=C1/C(=C\c2ccco2)CCC/C1=C\c1ccco1 | -57.2% |
| Cc1ccc(-n2cc(CN3CCNC(=O)CC3)c(-c3cccc(C)c3)n2)cc1 | 12.5% |
| O=C(CCNC(=O)Cn1ccc2ccccc2c1=O)NCCCN1CCN(c2ccccc2F)CC1 | 54.6% (active) |
| CCCC(=O)OCCNc1cc(Sc2nccn2C)c2nonc2c1[N+](=O)[O-] | 30.4% |
| Cc1nn(-c2ccccn2)c2c1-c1nc(N)ncc1CC2 | 40.6% |
| CCn1c(Cc2ccccc2)nnc1SCC(=O)NC(C)(C)C | 52.9% (active) |
| COc1ccc(N2CCN(c3nc4ccccn4c(=O)c3C=O)CC2)cc1 | 42.4% |
| O=C1C2C3C=CC(C4CC34)C2C(=O)N1/N=C/c1ccc(-c2ccc(F)cc2[N+](=O)[O-])o1 (stereo not drawn) | 14.4% |
| COc1cc2c(cc1OC)-c1cc3ccc4c(c3c[n+]1CC2)OCO4 | 53.6% (active) |
| CN(C)N1C(N)=C(C#N)C(c2cccnc2)C2=C1CCCC2=O (stereo not drawn) | 57.9% (active) |
| CSc1ccc(C2C(C#N)=C(N)N(c3ccccc3)C3=C2C(=O)CCC3)cc1 (stereo not drawn) | 29.9% |
| CC1(C)CC(=O)C(C=Nc2ccc(O)cc2)=C(O)C1 | 21.8% |
| COc1ccc(C(=O)CN(Cc2ccccc2)C2=NCCS2)cc1 | -4.2% |
| COc1cc(/C=C(\C#N)c2nc3ccccc3n2C)cc(OC)c1O | 57% (active) |
